# Compound activity deposited in PubChem by National Center for Advancing Translational Sciences (NCATS).
# HEK293 tox: qHTS of GLP-1 Receptor Inverse Agonists: Cytotox Screen; HEK293 cAMP-luciferase reporter cells, luminescence, 24 h; Potency, µM (titrated, usually from 38.3 µM), for inactives: top-dose activity change, negative = inhibition, usual class: inhibitors; 410,000 tested, 0.13% active; AID 624418, 2012;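 further: loss of luciferase light is scored as toxicity; potency means the concentration at half of the fitted maximal effect; on the % scale 0 is the no-effect control and ±100 the full control effect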
#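 Luminescence readout: signal drop marks cytotoxicity. Plated cells grew 12 h at 37 °C, 5% CO2, received 23 nL compound for 24 h, then got luciferase reagent, read after 12 min at RT.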
# ClpP mod: qHTS Assay for Activators of ClpP; Potency, µM (doses to about 57.5 µM), for the others: at the highest dose activity change, negative = active; 340,000 tested, 1.9% active; purified B. subtilis ClpP, FRET peptide cleavage, 20 min; ATP-dependent Clp protease proteolytic subunit (Bacillus subtilis (strain 168)), P80244; active means well fitted falling curve with a large enough effect; inconclusive means small, poorly fitted or top-dose-only effect; inactive means no such curve, though single readings can be large or run the other way; further: potency means the concentration at half of the fitted maximal effect; the source files actives as falling curves though it sought activators and does not explain the sign; nearly all actives have a fitted effect of over 65% in size
# Target sequence (P80244 whole entry, looked up): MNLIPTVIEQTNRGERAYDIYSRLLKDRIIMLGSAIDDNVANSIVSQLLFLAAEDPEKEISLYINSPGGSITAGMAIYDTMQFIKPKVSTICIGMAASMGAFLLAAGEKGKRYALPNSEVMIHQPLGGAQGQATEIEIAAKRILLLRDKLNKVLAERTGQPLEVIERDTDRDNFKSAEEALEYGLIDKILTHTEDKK
#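 ClpP 10 microg/mL final, pH 8 Tris/KCl buffer with BSA, glycerol, Tween-20; compound pinned in; FRET-FV substrate; RT 20 min; Ex320/Em430; ΔFRET vs ADEP 5.8 microM, DMSO, no enzyme.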
# DRD3 antagonist: qHTS of D3 Dopamine Receptor Antagonist: qHTS; D(3) dopamine receptor (Homo sapiens), P35462; D3R cells, DiscoveRx beta-arrestin luminescence, antagonist mode; stronger effect = lower value; max response, negative = inhibition, %; 360,000 tested, 2.5% active; AID 652054, 2013; in the data active means max response below about -50%; inconclusive means no clear call, values can overlap the other calls; further: on the % scale 0 is the no-effect control and ±100 the full control effect
# Target sequence (P35462 whole entry, looked up): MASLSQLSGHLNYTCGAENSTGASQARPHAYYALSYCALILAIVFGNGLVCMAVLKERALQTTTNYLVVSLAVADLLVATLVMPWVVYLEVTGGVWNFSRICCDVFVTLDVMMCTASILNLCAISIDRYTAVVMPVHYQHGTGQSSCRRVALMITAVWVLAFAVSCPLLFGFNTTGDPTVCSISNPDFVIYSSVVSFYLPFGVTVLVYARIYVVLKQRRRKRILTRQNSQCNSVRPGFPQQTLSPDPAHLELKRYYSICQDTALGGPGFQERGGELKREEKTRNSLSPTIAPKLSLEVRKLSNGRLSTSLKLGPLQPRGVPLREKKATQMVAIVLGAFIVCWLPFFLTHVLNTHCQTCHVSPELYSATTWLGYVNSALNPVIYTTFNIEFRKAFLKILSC
#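 Cells plated overnight at 1500 cells/well, then exposed to library compounds with dopamine controls for 90 minutes at 37 degrees C. DiscoveRx reagent added for 30–60 minutes at room temperature; luminescence read, quantitative HTS format.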
# GLP1R ag: qHTS of GLP-1 Receptor Agonists; Glucagon-like peptide 1 receptor (Homo sapiens), P43220; HEK293 GLP-1R CRE-luciferase, luminescence, 4-6 h; cells express a hypersensitive GLP-1R form; Potency, µM (titrated, usually from 45.6 µM), inactives show at the highest dose activation, hits mostly activators; 380,000 tested, 0.007% active; AID 624172, 2012; further: potency means the concentration at half of the fitted maximal effect; % of control where 0% means no effect
# D3 ag: qHTS of D3 Dopamine Receptor Agonist: qHTS; max activation, %; 410,000 tested, 0.58% active; D3R DiscoveRx beta-arrestin cells, luminescence, 90 min; AID 652048, 2013; D(3) dopamine receptor (Homo sapiens), P35462; in the data active means max activation above about 30%; further: 0% is about no effect
#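 Agonist mode: compounds and dopamine controls were applied to plated cells for 90 min at 37 degrees C after an overnight attachment at 1500 cells/well. Luminescent read-out followed 30 - 60 minutes at room temperature with DiscoveRx detection reagent.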
# GLP-1R inv ag: qHTS of GLP-1 Receptor Inverse Agonists (Inhibition Mode); HEK293 GLP-1R CRE-luciferase, luminescence, 24 h; GLP-1R form is constitutively active; Potency, µM (titrated, usually from 38.3 µM), for the others: top-dose activity change, negative = inhibition, actives largely listed as inhibitors; 410,000 tested, 1.6% active; AID 624417, 2012; further: potency means the concentration at half of the fitted maximal effect; on the % scale 0 is the no-effect control and ±100 the full control effect; nearly all actives have a fitted effect of over 55% in size
#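 HEK293 cells stably co-expressing a cAMP-responsive luciferase reporter and constitutively active GLP-1R were seeded, incubated 12 h, then exposed to compounds for 24 h at 37 C. Luminescence was read 12 min after detection reagent; inverse agonists lower signal.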
# Starred values were filed as active, the others as inactive; ? = inconclusive; / = no result given; [ ] = remark or other dose. Hits are enriched below; roughly 5.7% of the tested compounds scored in any of these assays. Unless noted, the call rests on the fitted dose curve; in most records, active means well fitted curve in the direction sought with a large enough effect; inconclusive means small, poorly fitted or top-dose-only effect, or another doubt; inactive means no such curve, though single readings can be large; an effect the other way counts as inactive or inconclusive.
SMILES,HEK293 tox,ClpP mod,DRD3 antagonist,GLP1R ag,D3 ag,GLP-1R inv ag
CCOC(=O)c1c(NC(=O)CSc2nnc3c(n2)[nH]c2ccccc23)sc2c1CCN(C)C2,?,-22%,-60*,8%,1,?
O=[N+]([O-])c1ccccc1OCCNCc1ccccc1,-45%,0%,-86*,14%,25,-19%
COc1ccc(N2CCN(C(=O)CCc3c(C)nn(-c4ccc(N5CCCC5)nn4)c3C)CC2)cc1,4%,-1%,/,/,10,2%
COc1cc2nc(N3CCN(C)CC3)nc(NC(C)C)c2cc1OC,/,4%,/,/,/,/
COc1cc(OC)cc(C(=O)Nc2cc3c(cc2N2CCOCC2)n(C)c(=O)n3C)c1,16%,-11%,/,/,-18,5%
CC1CCCN(c2ncnc3c2cnn3-c2ccccc2)C1 (stereo unspecified),17%,-1%,31,-3%,15,?
CCOC(=O)c1c(NC(=O)CSc2ncccn2)sc2c1CCN(Cc1ccccc1)C2,5%,-6%,-81*,2%,-12,?
Nc1c2c(=O)oc(-c3ccccc3)cc2nn1-c1ccccc1,?,14µM*,11,12%,-1,39%
CCN(C(=O)COC(=O)c1cnccn1)c1cccc2ccccc12,-15%,/,1,5%,3,-9%
CC(C)(C)C(=O)Nc1nc(-c2ccc3c(c2)OCO3)cs1,6%,-1%,-4,-4%,1,10µM*
CCN1C(=O)[C@@H]2Cc3c([nH]c4ccccc34)C(c3cc(OC)c(OC)c(OC)c3)N2C1=S (stereo partly specified),123%,-2%,-13,7%,1,?
Cc1nn(C2CC(O)C(O)C(CO)O2)c(=O)[nH]c1=O (stereo unspecified),16%,28µM*,28,1%,0,12%
O=C(Oc1cccc2ccccc12)c1ccco1,45%,1%,6,10%,-5,81%
Cc1cc(C(Br)(Br)Br)nc2ccccc12,/,1%,/,/,/,/
O=C(Nc1ccn(CCCN2CCN(Cc3cccc4ccccc34)CC2)c(=O)n1)OCc1ccccc1,-7%,0%,-2,2%,-10,7.9µM*
O=C1CSC2(C(=O)N(Cc3ccccc3)c3ccccc32)N1c1ccc(Cl)cc1 (stereo unspecified),1%,1%,/,/,-7,-2%
CCCNS(=O)(=O)c1ccc2nc(NC(=O)c3ccc(F)cc3)sc2c1,-2%,1%,/,/,-4,22%
Cc1oc(-c2ccccc2Cl)nc1CS(=O)CC(=O)N1CCN(c2cccc(C(F)(F)F)c2)CC1 (stereo unspecified),-23%,1%,/,/,-4,?
COC(=O)c1[nH]c2ccc(C)cc2c1NC(=O)CN1CCN(c2ccccc2)CC1,?,22µM*,67,0%,36*,10µM*
CCc1ccccc1NC(=O)NC1CCCCC1,-2%,3.2µM*,43,3%,-15,-10%
COc1cc2[nH]c(=O)n(CCC(=O)NC3CCCC3)c(=O)c2cc1OC,-18%,28µM*,?,0%,-15,5%
C#CCCCCCCC#CCN(C)C,7%,32µM*,-58*,3%,-15,11%
C=CCc1ccccc1OCC(O)CN1CCN(c2ccc(C)cc2)CC1 (stereo unspecified),-14%,1%,-59*,3%,-30,?
COc1cc(C(=O)Oc2ccccc2/C=N/NC(=O)c2ccc(Cl)cc2)cc(OC)c1OC,-26%,-2%,-14,1%,-10,2.8µM*
O=S(=O)(c1cccc(F)c1)N1CCc2sccc2C1c1ccc(OC(F)(F)F)cc1 (stereo unspecified),-2%,0%,-23,-1%,-17,7.9µM*
SMILES,HEK293 tox,ClpP mod,DRD3 antagonist,GLP1R ag,D3 ag,GLP-1R inv ag
Cc1cc(C)c(NC(=O)Cn2c(=O)n(CCC(=O)N3CCc4ccccc4C3)c(=O)c3ccccc32)c(C)c1,2%,9%,/,-3%,-13,-4%
O=C(c1n[nH]c(=O)c2ccccc12)N1CCN(Cc2ccc3c(c2)OCO3)CC1,-4%,/,-4,6%,-3,-9%
Cc1ccc(S(=O)(=O)N2CCC(N3CCN(C)CC3)CC2)cc1Cl,29%,/,-24,7%,-14,2.5µM*
CCOC(=O)N1CCN(CC(=O)Nc2c(C(=O)OC)[nH]c3cccc(Cl)c23)CC1,6%,-27%,?,-1%,40*,7%
O=C(CN1C(=O)C2CCCCC2C1=O)Nc1cccc([N+](=O)[O-])c1 (stereo unspecified),-3%,-17%,-6,-5%,-11,7%
Cc1ccc(C)c(OCCC(=O)N2CCN(S(=O)(=O)c3cc(C)ccc3C)CC2)c1,-10%,1%,-26,11%,3,11µM*
CCOc1ccc(NC(=O)CSCc2cnn(-c3ccccc3)c2-n2cccc2)cc1,-26%,0%,19,0%,0,0%
CCC(=O)N1CCc2cc(S(=O)(=O)NC(Cc3ccccc3)C(=O)Nc3cccc(OC)c3)ccc21 (stereo unspecified),3%,3%,/,/,-2,8%
Cc1cc2n(n1)CCCN2C(=O)Nc1ccccc1F,-1%,-1%,/,/,4,5%
COc1cc(C(CC(=O)Nc2cccc(C(C)=O)c2)N2Cc3ccccc3C2=O)cc(OC)c1OC (stereo unspecified),6%,-3%,/,16%,-4,11%
CC(C)(C)c1ccc(-n2ncc3c2CCCC3NC(=O)c2ccco2)cc1 (stereo unspecified),-2%,1%,18,-2%,4,10µM*
Cc1ccccc1-n1ncc2c(SCC(=O)NCc3cccs3)ncnc21,?,0%,7,1%,-3,10µM*
COc1ccc(-c2nc(CN3CCC(C(=O)NCCCN4CCN(c5ccccc5F)CC4)CC3)c(C)o2)cc1OC,13µM*,-21%,/,/,-2,10µM*
Cc1cccc(-c2cc(NC(=O)c3ccccc3C)n(-c3ccccc3)n2)c1,6%,0%,/,/,5,?
Fc1ccc(-[n+]2nc(Nc3ccccc3)sc2-c2c3ccccc3cc3ccccc23)cc1,?,-1%,-63*,2%,-19,11µM*
O=C(Cn1c(=O)n(Cc2nc(-c3ccccc3)no2)c(=O)c2cc3c(cc21)OCO3)Nc1cccc(C(F)(F)F)c1,3%,?,/,/,7,10%
CCOc1ccc(CCNC(=O)CCCc2nnc3n(CC(C)C)c(=O)c4sccc4n23)cc1,4%,-7%,/,/,-9,5%
